Our source for the log2 fold change values is the supplement of paper PMC10849652.

About 8,800 targets were measured; listed, in parts, are those with a hit and a random draw of the rest. About 0.5% of all pairs of compound and target were hits. A number with no mark means an inactive call.

Sequence of UniProt P54278 (P54278 whole entry, looked up): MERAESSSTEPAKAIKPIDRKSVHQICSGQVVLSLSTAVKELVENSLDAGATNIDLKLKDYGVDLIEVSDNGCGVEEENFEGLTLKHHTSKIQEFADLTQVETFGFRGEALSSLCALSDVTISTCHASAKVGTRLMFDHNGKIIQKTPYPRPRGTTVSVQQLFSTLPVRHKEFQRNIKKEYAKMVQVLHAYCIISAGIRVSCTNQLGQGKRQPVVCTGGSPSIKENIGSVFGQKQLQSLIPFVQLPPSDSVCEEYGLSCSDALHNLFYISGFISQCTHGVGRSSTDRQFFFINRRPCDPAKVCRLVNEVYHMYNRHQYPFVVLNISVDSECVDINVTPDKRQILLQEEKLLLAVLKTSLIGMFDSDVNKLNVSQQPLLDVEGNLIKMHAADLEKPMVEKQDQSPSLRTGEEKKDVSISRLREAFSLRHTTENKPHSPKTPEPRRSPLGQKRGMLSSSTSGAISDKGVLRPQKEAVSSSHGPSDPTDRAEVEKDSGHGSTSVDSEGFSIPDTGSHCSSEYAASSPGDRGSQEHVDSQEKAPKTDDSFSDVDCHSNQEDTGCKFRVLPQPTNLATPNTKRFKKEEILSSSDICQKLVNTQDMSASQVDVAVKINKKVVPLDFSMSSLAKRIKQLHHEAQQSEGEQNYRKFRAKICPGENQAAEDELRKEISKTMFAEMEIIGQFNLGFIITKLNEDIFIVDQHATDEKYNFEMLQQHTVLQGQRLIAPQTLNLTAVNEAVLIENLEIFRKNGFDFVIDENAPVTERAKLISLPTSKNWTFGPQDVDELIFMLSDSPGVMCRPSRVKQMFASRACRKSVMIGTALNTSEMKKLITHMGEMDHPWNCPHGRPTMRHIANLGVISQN
Sequence of UniProt Q8TCG2 (Q8TCG2 whole entry, looked up): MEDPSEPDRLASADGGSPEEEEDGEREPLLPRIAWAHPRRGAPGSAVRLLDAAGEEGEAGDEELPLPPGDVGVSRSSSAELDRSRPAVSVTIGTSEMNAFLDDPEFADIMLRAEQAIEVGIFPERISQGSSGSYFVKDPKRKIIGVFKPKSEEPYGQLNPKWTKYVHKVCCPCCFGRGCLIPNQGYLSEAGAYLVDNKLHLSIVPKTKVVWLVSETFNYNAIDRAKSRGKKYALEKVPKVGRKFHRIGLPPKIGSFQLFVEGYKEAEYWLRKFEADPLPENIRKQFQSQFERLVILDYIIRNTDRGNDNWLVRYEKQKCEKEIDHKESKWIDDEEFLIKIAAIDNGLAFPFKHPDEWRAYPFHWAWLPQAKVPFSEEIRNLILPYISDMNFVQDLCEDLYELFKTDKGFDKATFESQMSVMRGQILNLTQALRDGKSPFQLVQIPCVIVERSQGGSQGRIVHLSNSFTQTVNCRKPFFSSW
Sequence of UniProt O00625 (O00625 whole entry, looked up): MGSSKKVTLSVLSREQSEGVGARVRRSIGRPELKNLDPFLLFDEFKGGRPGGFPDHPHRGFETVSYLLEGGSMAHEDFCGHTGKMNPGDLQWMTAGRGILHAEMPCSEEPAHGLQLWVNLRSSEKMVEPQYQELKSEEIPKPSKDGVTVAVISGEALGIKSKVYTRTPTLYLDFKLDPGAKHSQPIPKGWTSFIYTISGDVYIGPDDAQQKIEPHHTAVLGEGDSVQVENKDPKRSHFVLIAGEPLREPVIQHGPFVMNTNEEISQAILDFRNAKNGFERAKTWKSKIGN
Sequence of UniProt P41219 (P41219 whole entry, looked up): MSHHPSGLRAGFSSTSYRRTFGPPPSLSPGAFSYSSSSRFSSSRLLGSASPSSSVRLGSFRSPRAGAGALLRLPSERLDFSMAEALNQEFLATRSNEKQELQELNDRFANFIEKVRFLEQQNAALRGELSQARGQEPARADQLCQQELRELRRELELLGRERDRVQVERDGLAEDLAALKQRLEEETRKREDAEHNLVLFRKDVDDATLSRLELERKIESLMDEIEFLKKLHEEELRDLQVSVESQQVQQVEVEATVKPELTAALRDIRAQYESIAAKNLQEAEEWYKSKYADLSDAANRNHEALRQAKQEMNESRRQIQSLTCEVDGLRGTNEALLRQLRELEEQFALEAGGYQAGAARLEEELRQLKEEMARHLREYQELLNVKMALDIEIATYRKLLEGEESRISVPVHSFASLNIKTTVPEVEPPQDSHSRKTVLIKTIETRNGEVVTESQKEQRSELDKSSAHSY
Sequence of UniProt P29350 (P29350 whole entry, looked up): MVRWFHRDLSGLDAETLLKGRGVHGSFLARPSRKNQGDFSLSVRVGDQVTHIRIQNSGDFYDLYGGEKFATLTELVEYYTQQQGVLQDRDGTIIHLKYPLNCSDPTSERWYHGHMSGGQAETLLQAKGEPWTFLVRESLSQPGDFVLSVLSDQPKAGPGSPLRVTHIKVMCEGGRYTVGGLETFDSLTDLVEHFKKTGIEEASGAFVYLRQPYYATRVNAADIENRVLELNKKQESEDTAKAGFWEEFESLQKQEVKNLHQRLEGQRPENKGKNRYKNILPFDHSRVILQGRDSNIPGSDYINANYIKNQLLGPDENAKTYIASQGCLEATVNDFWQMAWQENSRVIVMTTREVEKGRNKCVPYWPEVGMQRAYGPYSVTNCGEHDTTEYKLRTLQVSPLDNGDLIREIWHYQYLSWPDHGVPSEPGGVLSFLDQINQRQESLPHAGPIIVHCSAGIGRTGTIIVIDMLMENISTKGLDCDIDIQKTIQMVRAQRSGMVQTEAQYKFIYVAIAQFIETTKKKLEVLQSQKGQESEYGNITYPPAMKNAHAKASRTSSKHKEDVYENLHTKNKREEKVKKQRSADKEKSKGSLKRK
Sequence of UniProt Q14671 (Q14671 whole entry, looked up): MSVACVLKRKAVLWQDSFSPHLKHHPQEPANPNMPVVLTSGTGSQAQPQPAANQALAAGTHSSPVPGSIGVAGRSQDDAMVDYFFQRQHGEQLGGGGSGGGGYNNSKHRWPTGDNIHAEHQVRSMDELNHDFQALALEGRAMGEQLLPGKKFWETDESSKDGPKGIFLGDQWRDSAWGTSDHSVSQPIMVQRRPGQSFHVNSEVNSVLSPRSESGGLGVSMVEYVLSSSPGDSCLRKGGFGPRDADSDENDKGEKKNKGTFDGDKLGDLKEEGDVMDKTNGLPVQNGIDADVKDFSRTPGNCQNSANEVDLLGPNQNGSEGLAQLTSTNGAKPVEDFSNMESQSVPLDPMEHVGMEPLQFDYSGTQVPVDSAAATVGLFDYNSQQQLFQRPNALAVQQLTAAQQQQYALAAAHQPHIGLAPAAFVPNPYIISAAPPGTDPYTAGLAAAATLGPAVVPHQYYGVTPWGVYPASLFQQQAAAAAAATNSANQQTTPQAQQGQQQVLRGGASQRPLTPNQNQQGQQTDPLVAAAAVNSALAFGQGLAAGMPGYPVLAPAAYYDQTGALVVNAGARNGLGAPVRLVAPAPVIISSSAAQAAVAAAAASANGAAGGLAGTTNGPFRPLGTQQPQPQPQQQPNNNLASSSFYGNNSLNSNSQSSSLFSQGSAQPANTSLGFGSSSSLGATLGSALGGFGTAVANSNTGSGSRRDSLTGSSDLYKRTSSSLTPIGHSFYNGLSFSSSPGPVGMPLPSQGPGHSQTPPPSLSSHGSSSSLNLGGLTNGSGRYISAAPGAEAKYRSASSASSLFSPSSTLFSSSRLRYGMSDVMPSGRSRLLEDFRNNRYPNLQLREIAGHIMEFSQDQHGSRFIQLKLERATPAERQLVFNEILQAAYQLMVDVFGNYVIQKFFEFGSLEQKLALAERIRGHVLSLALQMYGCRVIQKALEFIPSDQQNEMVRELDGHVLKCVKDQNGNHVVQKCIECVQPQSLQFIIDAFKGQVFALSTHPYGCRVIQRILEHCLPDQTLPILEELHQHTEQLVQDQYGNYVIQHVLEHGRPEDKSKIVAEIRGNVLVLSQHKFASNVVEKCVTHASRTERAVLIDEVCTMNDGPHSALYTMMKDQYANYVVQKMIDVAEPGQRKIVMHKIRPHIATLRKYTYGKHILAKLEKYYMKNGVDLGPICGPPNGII
Sequence of UniProt Q8N4L2 (Q8N4L2 whole entry, looked up): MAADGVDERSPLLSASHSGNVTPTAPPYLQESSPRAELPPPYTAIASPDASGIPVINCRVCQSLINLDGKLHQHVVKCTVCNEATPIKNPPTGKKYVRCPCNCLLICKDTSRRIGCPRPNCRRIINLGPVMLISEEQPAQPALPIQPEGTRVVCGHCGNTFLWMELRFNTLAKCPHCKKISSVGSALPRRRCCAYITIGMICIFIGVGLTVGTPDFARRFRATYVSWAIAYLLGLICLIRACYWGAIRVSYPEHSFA
Sequence of UniProt O00264 (O00264 whole entry, looked up): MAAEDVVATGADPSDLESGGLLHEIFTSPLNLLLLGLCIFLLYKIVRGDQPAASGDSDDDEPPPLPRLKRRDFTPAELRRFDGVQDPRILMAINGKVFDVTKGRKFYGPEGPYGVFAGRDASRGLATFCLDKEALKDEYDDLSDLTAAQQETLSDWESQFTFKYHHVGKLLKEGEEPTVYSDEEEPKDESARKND
Sequence of UniProt Q13362 (Q13362 whole entry, looked up): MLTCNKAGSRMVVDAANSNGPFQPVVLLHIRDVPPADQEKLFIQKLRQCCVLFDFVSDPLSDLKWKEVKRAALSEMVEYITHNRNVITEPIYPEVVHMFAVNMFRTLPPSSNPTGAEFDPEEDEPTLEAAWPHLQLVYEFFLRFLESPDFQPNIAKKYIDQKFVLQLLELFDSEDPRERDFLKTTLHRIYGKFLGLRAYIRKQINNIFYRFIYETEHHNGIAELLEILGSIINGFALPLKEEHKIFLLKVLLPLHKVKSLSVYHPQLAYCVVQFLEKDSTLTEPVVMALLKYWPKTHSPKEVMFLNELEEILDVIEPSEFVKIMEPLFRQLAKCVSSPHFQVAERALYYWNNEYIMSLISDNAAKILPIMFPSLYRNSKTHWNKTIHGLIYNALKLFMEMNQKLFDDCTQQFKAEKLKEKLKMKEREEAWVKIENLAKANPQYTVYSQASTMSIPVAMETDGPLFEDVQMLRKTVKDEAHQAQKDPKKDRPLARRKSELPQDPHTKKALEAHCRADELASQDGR
Sequence of UniProt P07737 (P07737 whole entry, looked up): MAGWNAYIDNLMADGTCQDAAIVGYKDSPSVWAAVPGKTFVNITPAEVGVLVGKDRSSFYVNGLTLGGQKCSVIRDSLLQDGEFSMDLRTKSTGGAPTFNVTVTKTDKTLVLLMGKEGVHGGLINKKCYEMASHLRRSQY

Compound in one test: Cn1cc(-c2ccc3c(c2)CCN3C(=O)Cc2cccc(C(F)(F)F)c2)c2c(N)ncnc21
Briefly: log2 fold change, soluble protein after heating vs DMSO (PISA); higher = thermal stabilisation; K562 lysate, 10 uM; active = over 0.2 and 3.5 SD of the protein, either way, in both replicates (recomputed). An outline of the steps: (§1)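 Dounce homogenisation of K562 pellets in PBS pH 7.4 with 1 mM MgCl2 produced a crude extract, used at 1 mg/mL protein. Exposure to 10 μM compound lasted 30 min, and aliquots were then heated for 3 min across 48°C-58°C, pooled and brought to 0.5% NP-40 at 4°C. The supernatant after 21,000xg for 90 min was quantified by TMTpro 16plex LC-MS/MS with channel sums equalised. Duplicate values are given as log-two fold change in thermal stability relative to solvent controls.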
On to PRRC2A (UniProt P48634), for which the log2 fold change is -0.003.

PSMB9 (UniProt P28065): the log2 fold change was -0.033.

PRKAR2A (UniProt P13861): the log2 fold change is 0.017.

Consider PLEKHF1 (UniProt Q96S99), for which the log2 fold change is -0.027.

As to QKI (UniProt Q96PU8), the log2 fold change was -0.038.

As to PGRMC1 (UniProt O00264), the log2 fold change was 0.012.

With PYURF (UniProt Q96I23), the log2 fold change is 0.048.

For PRKAB2 (UniProt O43741), the log2 fold change is 0.042.

Turning to PHKA1 (UniProt P46020), the log2 fold change was 0.029.

PUS1 (UniProt Q9Y606): the log2 fold change was 0.018.

Regarding POC5 (UniProt Q8NA72), the log2 fold change is -0.081.

For PELO (UniProt Q9BRX2), the log2 fold change is 0.032.

Turning to PPIL2 (UniProt Q13356), the log2 fold change is -0.004.

With PUM1 isoform 3 (UniProt Q14671), the log2 fold change was 0.016.

Consider PTPN7 isoform 3 (UniProt P35236), for which the log2 fold change was 0.064.

In the case of PDCD6IP isoform 2 (UniProt Q8WUM4), the log2 fold change was 0.022.

As for PRPH isoform 2 (UniProt P41219), the log2 fold change is 0.036.

On to PIR (UniProt O00625), for which the log2 fold change was 0.023.

PTGR2 (UniProt Q8N8N7): the log2 fold change was 0.024.

PPP2R5C isoform 5 (UniProt Q13362): the log2 fold change is -0.005.

In the case of PFKFB3 isoform 4 (UniProt Q16875), the log2 fold change was 0.075.

For PFDN2 (UniProt Q9UHV9), the log2 fold change was -0.019.

As to PPFIA2 (UniProt O75334), the log2 fold change is 0.01.

As to PCYT1B (UniProt Q9Y5K3), the log2 fold change was -0.026.

For the target PPP1R11 (UniProt O60927), the log2 fold change is -0.055.

Turning to PMS2 (UniProt P54278), the log2 fold change is 0.047.

Turning to PLXNB2 (UniProt O15031), the log2 fold change was 0.003.

Consider PUS3 (UniProt Q9BZE2), for which the log2 fold change was 0.145.

Regarding PSTPIP2 (UniProt Q9H939), the log2 fold change is 0.023.

With PGPEP1 (UniProt Q9NXJ5), the log2 fold change was 0.011.

As to PTPN6 isoform 4 (UniProt P29350), the log2 fold change is 0.071.

Regarding PDE2A (UniProt O00408), the log2 fold change was 0.035.

For PPIL3 (UniProt Q9H2H8), the log2 fold change is -0.032.

Consider PI4K2B (UniProt Q8TCG2), for which the log2 fold change is 0.092.

On to PRIM2 (UniProt P49643), for which the log2 fold change is 0.02.

In the case of PFN1 (UniProt P07737), the log2 fold change was -0.006.

For PIP4P2 (UniProt Q8N4L2), the log2 fold change is -0.048.

PLEKHO2 (UniProt Q8TD55): the log2 fold change is -0.039.

Consider POLD3 (UniProt Q15054), for which the log2 fold change is 0.007.

Compound in the next test: Cn1cc(CNCC2CCN(c3ncc(C(=O)NO)cn3)CC2)c2ccccc21 [quisinostat]
The description is as above. An outline of the steps:
as §1
For PRRC2A (UniProt P48634), the log2 fold change was 0.015.

Regarding PSMB9 (UniProt P28065), the log2 fold change is -0.213.

On to PRKAR2A (UniProt P13861), for which the log2 fold change is 0.02.

For the target PLEKHF1 (UniProt Q96S99), the log2 fold change is -0.009.

QKI (UniProt Q96PU8): the log2 fold change was -0.013.

As for PGRMC1 (UniProt O00264), the log2 fold change was 0.106.

Take PYURF (UniProt Q96I23): the log2 fold change is 0.011.

Turning to PRKAB2 (UniProt O43741), the log2 fold change was -0.031.

As to PHKA1 (UniProt P46020), the log2 fold change is -0.072.

Regarding PUS1 (UniProt Q9Y606), the log2 fold change was -0.058.

POC5 (UniProt Q8NA72): the log2 fold change was 0.007.

On to PELO (UniProt Q9BRX2), for which the log2 fold change was -0.022.

Take PPIL2 (UniProt Q13356): the log2 fold change was -0.063.

On to PUM1 isoform 3 (UniProt Q14671), for which the log2 fold change was 0.01.

For the target PTPN7 isoform 3 (UniProt P35236), the log2 fold change was 0.008.

For PDCD6IP isoform 2 (UniProt Q8WUM4), the log2 fold change was 0.002.

Regarding PRPH isoform 2 (UniProt P41219), the log2 fold change is 0.034.

PIR (UniProt O00625): the log2 fold change was 0.011.

PTGR2 (UniProt Q8N8N7): the log2 fold change is -0.008.

In the case of PPP2R5C isoform 5 (UniProt Q13362), the log2 fold change was 0.016.

On to PFKFB3 isoform 4 (UniProt Q16875), for which the log2 fold change is -0.012.

Take PFDN2 (UniProt Q9UHV9): the log2 fold change is 0.037.

For the target PPFIA2 (UniProt O75334), the log2 fold change is -0.238.

As for PCYT1B (UniProt Q9Y5K3), the log2 fold change is 0.039.

PPP1R11 (UniProt O60927): the log2 fold change was -0.131.

For PMS2 (UniProt P54278), the log2 fold change was -0.011.

With PLXNB2 (UniProt O15031), the log2 fold change is 0.016.

On to PUS3 (UniProt Q9BZE2), for which the log2 fold change was 0.078.

For PSTPIP2 (UniProt Q9H939), the log2 fold change was -0.037.

In the case of PGPEP1 (UniProt Q9NXJ5), the log2 fold change is 0.041.

Turning to PTPN6 isoform 4 (UniProt P29350), the log2 fold change is 0.01.

Consider PDE2A (UniProt O00408), for which the log2 fold change was 0.026.

In the case of PPIL3 (UniProt Q9H2H8), the log2 fold change is 0.017.

Turning to PI4K2B (UniProt Q8TCG2), the log2 fold change was 0.063.

With PRIM2 (UniProt P49643), the log2 fold change is -0.027.

On to PFN1 (UniProt P07737), for which the log2 fold change is 0.008.

For the target PIP4P2 (UniProt Q8N4L2), the log2 fold change was 0.035.

Take PLEKHO2 (UniProt Q8TD55): the log2 fold change was 0.062.

Take POLD3 (UniProt Q15054): the log2 fold change is -0.049.
